Measured values reported in PubChem BioAssay (EPA / NIEHS).
Values joined by “and” are separate entries in the source; they are usually repeats but may differ in a detail not shown here. Equal values may be shown once. The source holds several records for some structures; these can differ, active in one and inactive in another. Active and inactive are the calls of the source. The calls were made as follows: active = hit-call score of the fitted dose curve at least 0.9, where 1 is the maximum; inactive = score below 0.9.

Experiments:
[1] = read-out: Interleukin-1 alpha (IL1a), IL1A (gene 3552); assay: BSK_KF3CT_IL1a: BioMAP Diversity Plus: KF3CT Assay for Interleukin-1 alpha (IL1a) Biomarker Activity (AID 2283070); conditions: primary human keratinocytes with fibroblasts; actives raise or lower the signal
Summary of the method: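 Human keratinocyte plus foreskin fibroblast primary co-culture, sampled 24 h after chemical dosing. IL-1a measured by ELISA; responses fitted bidirectionally against DMSO baseline (negative control), so gain or loss of signal both count.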

[2] = read-out: TIMP metallopeptidase inhibitor 2 (TIMP2), TIMP2 (gene 7077); assay: BSK_KF3CT_TIMP2: BioMAP Diversity Plus: KF3CT Assay for TIMP metallopeptidase inhibitor 2 (TIMP2) Biomarker Activity (AID 2283071); conditions: primary human keratinocytes with fibroblasts; actives raise or lower the signal
Summary of the method: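 Cells: human keratinocytes co-cultured with foreskin fibroblasts. Treat with chemical, 24 h. Measure TIMP-2 by ELISA; fit curves bidirectionally vs DMSO baseline.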

[3] = read-out: Transforming growth factor beta 1 (TGFb1), TGFB1 (gene 7040); assay: BSK_KF3CT_TGFb1: BioMAP Diversity Plus: KF3CT Assay for Transforming growth factor beta 1 (TGFb1) Biomarker Activity (AID 2283072); conditions: primary human keratinocytes with fibroblasts; actives raise or lower the signal
Summary of the method: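 Primary human skin cells (keratinocytes, foreskin fibroblasts) were co-cultured, exposed to test chemical and sampled at 24 h. TGF-b1 levels were measured by ELISA and fitted bidirectionally relative to DMSO.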

[4] = read-out: Matrix Metallopeptidase 9 (MMP9), MMP9 (gene 4318); assay: BSK_KF3CT_MMP9: BioMAP Diversity Plus: KF3CT Assay for Matrix Metallopeptidase 9 (MMP9) Biomarker Activity (AID 2283074); conditions: primary human keratinocytes with fibroblasts; actives raise or lower the signal;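 as to AC50: MMP9 protein level quantified by ELISA in the co-culture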
Summary of the method: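 Keratinocyte plus foreskin fibroblast human primary skin co-culture was dosed with chemical and MMP-9 was quantified by ELISA 24 h later. Bidirectional curve fitting used DMSO as negative control and activity baseline.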

[5] = read-out: urokinase plasminogen activator (uPA), PLAU (gene 5328); assay: BSK_KF3CT_uPA: BioMAP Diversity Plus: KF3CT Assay for urokinase plasminogen activator (uPA) Biomarker Activity (AID 2283075); conditions: primary human keratinocytes with fibroblasts; actives raise or lower the signal
Summary of the method: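 Human keratinocyte plus foreskin fibroblast primary co-culture exposed to chemical for 24 h. uPA levels were quantified by ELISA, and activity was fitted bidirectionally against a DMSO negative-control baseline.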

CD40, CD40 (gene 958) [6] = assay: BSK_LPS_CD40: BioMAP Diversity Plus: LPS Assay for CD40 Biomarker Activity (AID 2283076); conditions: primary human HUVEC with PBMC; actives raise or lower the signal
Summary of the method: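 CD40 signal, measured by ELISA, is fitted in both directions relative to DMSO vehicle. The system is an LPS-driven human vascular primary co-culture of endothelial cells and PBMC, sampled 24 h after compound addition.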

[7] = read-out: E-selectin (Homo sapiens) (UniProt P16581); assay: BSK_LPS_Eselectin: BioMAP Diversity Plus: LPS Assay for Eselectin Biomarker Activity (AID 2283077); conditions: primary human HUVEC with PBMC; actives raise or lower the signal
Summary of the method: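 Signal of E-selectin, detected by ELISA, served as the endpoint; cells were umbilical vein endothelium with PBMC, read 24 h after treatment. DMSO defined baseline, and both increases and decreases were fitted.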

[8] = read-out: Interleukin-8 (IL8), CXCL8 (gene 3576); assay: BSK_LPS_IL8: BioMAP Diversity Plus: LPS Assay for Interleukin-8 (IL8) Biomarker Activity (AID 2283078); conditions: primary human HUVEC with PBMC; actives raise or lower the signal
Summary of the method: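 Endothelial cells and PBMC from human donors are co-cultured, treated with chemicals and LPS, then assayed for IL-8 by ELISA after 24 h. Parallel SRB staining (0.1% SRB after 10% TCA fixation, 560 nm) flags cytotoxicity.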

[9] = BSK_LPS_SRB: Viability Assessment in the BioMAP Diversity Plus: LPS Assay (AID 2283079); conditions: primary human HUVEC with PBMC;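 also: total protein by sulforhodamine B absorbance as a cytotoxicity measure; measured one day after compound addition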
Summary of the method: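 Overt cytotoxicity was gauged by sulforhodamine B total-protein staining in a primary human vascular endothelial and mononuclear cell co-culture 24 h post-dosing. Activity was fitted in both directions relative to DMSO.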

[10] = read-out: Interleukin-1 alpha (IL1a), IL1A (gene 3552); assay: BSK_LPS_IL1a: BioMAP Diversity Plus: LPS Assay for Interleukin-1 alpha (IL1a) Biomarker Activity (AID 2283080); conditions: primary human HUVEC with PBMC; actives raise or lower the signal
Summary of the method: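 Measured: IL-1 alpha via ELISA at 24 h in LPS-activated human umbilical vein endothelium–PBMC co-culture. Baseline: DMSO, bidirectional fitting.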

[11] = read-out: Monocyte Chemoattractant Protein-1 (MCP1), CCL2 (gene 6347); assay: BSK_LPS_MCP1: BioMAP Diversity Plus: LPS Assay for Monocyte Chemoattractant Protein-1 (MCP1) Biomarker Activity (AID 2283081); conditions: primary human HUVEC with PBMC; actives raise or lower the signal;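 as to AC50: secreted MCP-1 protein quantified by ELISA in culture supernatant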
Summary of the method: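 LPS-stimulated HUVEC/PBMC co-culture; chemical, 24 h; MCP-1 by ELISA; bidirectional fit vs DMSO; cytotoxicity via SRB (0.1% stain, 10% TCA fix, 560 nm) in parallel wells.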

[12] = BSK_LPS_PGE2: BioMAP Diversity Plus: LPS Assay for Prostaglandin E2 (PGE2) Biomarker Activity (AID 2283082); conditions: primary human HUVEC with PBMC; actives raise or lower the signal;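 as to AC50: secreted prostaglandin E2 measured by ELISA in LPS-stimulated co-culture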
Summary of the method: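 LPS-activated HUVEC/PBMC co-culture; cmpd dosed, 24 h; PGE2 by ELISA; bidirectional fit vs DMSO; SRB (0.1%, TCA-fixed, 560 nm) in parallel plates for overt cytotox.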

[13] = read-out: Macrophage colony-stimulating factor (MCSF), CSF1 (gene 1435); assay: BSK_LPS_MCSF: BioMAP Diversity Plus: LPS Assay for Macrophage colony-stimulating factor (MCSF) Biomarker Activity (AID 2283083); conditions: primary human HUVEC with PBMC; actives raise or lower the signal
Summary of the method: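 Compound is added to a human vascular primary co-culture of umbilical vein endothelium and blood mononuclear cells. After 24 h, M-CSF is quantified by ELISA. Signal changes are fitted in both directions against DMSO.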

[14] = read-out: Tissue Factor, F3 (gene 2152); assay: BSK_LPS_TissueFactor: BioMAP Diversity Plus: LPS Assay for Tissue Factor Biomarker Activity (AID 2283084); conditions: primary human HUVEC with PBMC; actives raise or lower the signal
Summary of the method: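 In this co-culture system of umbilical vein endothelium with PBMC, stimulated with LPS, cell-surface CD142 is detected by ELISA at 24 h. Endpoint values derive from bidirectional fitting, DMSO serving as baseline.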

[15] = read-out: Tumor necrosis factor (Homo sapiens) (UniProt P01375); assay: BSK_LPS_TNFa: BioMAP Diversity Plus: LPS Assay for Tumour Necrosis Factor alpha (TNFa) Biomarker Activity (AID 2283085); conditions: primary human HUVEC with PBMC; actives raise or lower the signal;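 as to AC50: TNFa protein level quantified by ELISA in the co-culture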
Summary of the method: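 Read-out is ELISA of TNFa in primary human endothelial cell–PBMC co-cultures at 24 h after compound. Activity in either direction was fitted against DMSO.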

[16] = read-out: Vascular cell adhesion molecule 1 (VCAM1), VCAM1 (gene 7412); assay: BSK_LPS_VCAM1: BioMAP Diversity Plus: LPS Assay for Vascular cell adhesion molecule 1 (VCAM1) Biomarker Activity (AID 2283086); conditions: primary human HUVEC with PBMC; actives raise or lower the signal
Summary of the method: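 HUVEC + PBMC co-culture, LPS system; compound 24 h; VCAM-1 by ELISA; bidirectional fit vs DMSO control; parallel SRB (0.1%, TCA-fixed, 560 nm) for cytotoxicity.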

CD40, CD40 (gene 958) [17] = assay: BSK_SAg_CD40: BioMAP Diversity Plus: SAg Assay for CD40 Biomarker Activity (AID 2283088); conditions: primary human HUVEC with PBMC; actives raise or lower the signal
Summary of the method: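 Fluorescence ELISA read-out of CD40 from umbilical vein endothelium plus peripheral blood mononuclear cells, sampled 24 h after dosing. Values come from bidirectional curve fitting with DMSO as baseline.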

CD69, CD69 (gene 969) = assay: BSK_SAg_CD69: BioMAP Diversity Plus: SAg Assay for CD69 Biomarker Activity (AID 2283089); conditions: primary human HUVEC with PBMC; actives raise or lower the signal;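 as to AC50: cell surface CD69 protein quantified by ELISA with fluorescence detection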
Summary of the method: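 HUVEC co-cultured with PBMC were dosed with chemical, and CD69 was measured by ELISA with fluorescence read-out 24 h later. Bidirectional curve fitting used DMSO as negative control and activity baseline.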

CD38, CD38 (gene 952) = assay: BSK_SAg_CD38: BioMAP Diversity Plus: SAg Assay for CD38 Biomarker Activity (AID 2283087); conditions: primary human HUVEC with PBMC; actives raise or lower the signal
Summary of the method: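 Human HUVEC plus PBMC co-culture stimulated with superantigen; CD38 measured by ELISA 24 h after chemical dosing. Fluorescence read-out, bidirectional fit against DMSO; cytotoxicity tracked in parallel by SRB and Alamar Blue.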

Measured: AC50

E-selectin (Homo sapiens), sequence (P16581 whole entry, looked up): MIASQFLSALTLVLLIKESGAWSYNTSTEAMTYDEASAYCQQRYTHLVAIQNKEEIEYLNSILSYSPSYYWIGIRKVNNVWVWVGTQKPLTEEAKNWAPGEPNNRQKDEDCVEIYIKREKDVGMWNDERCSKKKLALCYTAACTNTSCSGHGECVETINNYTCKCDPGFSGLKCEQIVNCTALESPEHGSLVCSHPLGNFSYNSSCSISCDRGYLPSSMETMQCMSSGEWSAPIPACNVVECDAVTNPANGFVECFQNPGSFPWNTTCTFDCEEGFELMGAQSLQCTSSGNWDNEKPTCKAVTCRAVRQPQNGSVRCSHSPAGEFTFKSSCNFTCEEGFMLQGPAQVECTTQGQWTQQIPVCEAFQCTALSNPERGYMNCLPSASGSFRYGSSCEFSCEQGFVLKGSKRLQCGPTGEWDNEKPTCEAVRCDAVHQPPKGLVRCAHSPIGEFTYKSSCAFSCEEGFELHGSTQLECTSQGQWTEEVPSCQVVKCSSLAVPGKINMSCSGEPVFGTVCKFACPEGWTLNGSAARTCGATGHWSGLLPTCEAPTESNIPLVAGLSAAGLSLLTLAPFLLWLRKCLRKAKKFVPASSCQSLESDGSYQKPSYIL
Tumor necrosis factor (Homo sapiens), sequence (P01375 whole entry, looked up): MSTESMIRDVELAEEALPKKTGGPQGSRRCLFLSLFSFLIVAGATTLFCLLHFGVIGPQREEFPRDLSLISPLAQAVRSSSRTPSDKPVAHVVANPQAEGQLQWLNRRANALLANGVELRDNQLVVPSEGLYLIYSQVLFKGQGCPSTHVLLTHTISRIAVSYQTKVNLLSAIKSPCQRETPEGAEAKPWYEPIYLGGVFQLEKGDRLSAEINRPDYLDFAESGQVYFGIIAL

CCCN(CCC)c1c([N+](=O)[O-])cc(C(C)C)cc1[N+](=O)[O-]
inactive: [1] | [2] | [3] | [5] | [12] | [14]
active: [4] 14.6 µM | CD40, CD40 (gene 958) [6] 31 µM | [7] 30.8 µM | [8] 31.9 µM | [9] 31.2 µM | [10] 31.5 µM | [11] 31.3 µM | [13] 26.2 µM | [15] 35.9 µM | [16] 26.1 µM | CD40, CD40 (gene 958) [17] 30.1 µM | CD69, CD69 (gene 969) 33.5 µM

Cc1ccc(N)cc1N
inactive: [1] | [2] | [3] | [4] | [5] | CD40, CD40 (gene 958) [6] | [7] | [8] | [9] | [10] | [11] | [12] | [13] | [14] | [15] | [16] | CD38, CD38 (gene 952) | CD40, CD40 (gene 958) [17] | CD69, CD69 (gene 969)

Cc1ccc([N+](=O)[O-])cc1C
inactive: [1] | [2] | [3] | [4] | [5] | [7] | [8] | [9] | [10] | [11] | [12] | [13] | [14] | [15] | [16] | CD38, CD38 (gene 952) | CD40, CD40 (gene 958) [17] | CD69, CD69 (gene 969)

NC(=O)C(F)(F)C(F)(F)F
inactive: [1] | [2] | [4] | [5] | CD40, CD40 (gene 958) [6] | [7] | [8] | [9] | [10] | [11] | [12] | [13] | [14] | [15] | [16] | CD38, CD38 (gene 952) | CD40, CD40 (gene 958) [17] | CD69, CD69 (gene 969)

OCC(F)(F)OC(F)(F)C(F)(F)OC(F)(F)C(F)(F)OC(F)(F)F
inactive: [7] | [9] | [10] | [11] | [13] | [14] | [16] | CD40, CD40 (gene 958) [17]
active: [1] 41.4 µM and 44.4 µM | [2] 51.7 µM and 45 µM | [4] 54.1 µM and 51.6 µM | [5] 45.7 µM and 45.1 µM | [8] 47.4 µM and 51.8 µM | [10] 55.1 µM | [11] 52.2 µM | [12] 30 µM and 46.8 µM | [14] 49.8 µM | [15] 50.8 µM and 53.5 µM | [16] 42.8 µM | CD40, CD40 (gene 958) [17] 41.6 µM | CD69, CD69 (gene 969) 24.4 µM and 45.7 µM

O=P(OCC(Br)CBr)(OCC(Br)CBr)OCC(Br)CBr (centres undefined)
inactive: [1] | [2] | [3] | [5] | CD40, CD40 (gene 958) [6] | [7] | [8] | [9] | [10] | [11] | [12] | [13] | [14] | [15] | [16] | CD40, CD40 (gene 958) [17] | CD69, CD69 (gene 969)
active: [4] 21.1 µM

CC(O)C(F)(F)C(F)(F)F (centres undefined)
inactive: [1] | [2] | [4] | [5] | [7] | [8] | [9] | [10] | [11] | [12] | [13] | [14] | [15] | [16] | CD40, CD40 (gene 958) [17] | CD69, CD69 (gene 969)
active: [14] 5.95 µM
